Test results: PubChem BioAssay (NCATS)
Records with an inconclusive call do not appear. Active and inactive are the calls of the source. Calls come from the whole dose curve; as a rule, active = well fitted inhibition curve with a large enough effect; inconclusive = small, poorly fitted or top-dose-only effect; inactive = flat fitted curve, though single readings scatter.

How the values were obtained:
Assay in all cases: qHTS profiling for inhibitors of Plasmodium falciparum proliferation (AID 504749); note: nearly all actives have a fitted effect of over 60% in size
Conditions in all cases: P. falciparum in erythrocytes, SYBR Green DNA, 72 h; series mostly up to 28.7 µM
CP194 = tested on: CP194
Outline: (§1)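 In a 72 h erythrocytic culture (37 C, humidified, 5% CO2) at 2.5% hematocrit and 0.3% starting parasitemia, compounds were tested; SYBR Green I in detergent lysis buffer stained parasite DNA overnight.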

CP201 = tested on: CP201
Outline: as §1

CP211 = tested on: CP211
Outline: as §1

CP215 = tested on: CP215
Outline: as §1

CP217 = tested on: CP217
Outline: as §1

CP237 = tested on: CP237
Outline: as §1

CP238 = tested on: CP238
Outline: as §1

CP250 = tested on: CP250
Outline: as §1

CP252 = tested on: CP252
Outline: as §1

CP256 = tested on: CP256
Outline: as §1

CP260 = tested on: CP260
Outline: as §1

CP262 = tested on: CP262
Outline: as §1

CP265 = tested on: CP265
Outline: as §1

CP266 = tested on: CP266
Outline: as §1

CP268 = tested on: CP268
Outline: as §1

CP269 = tested on: CP269
Outline: as §1

CP286 = tested on: CP286
Outline: as §1

CP291 = tested on: CP291
Outline: as §1

CP247 = tested on: CP247
Outline: as §1

CP203 = tested on: CP203
Outline: as §1

Measured: Potency

COc1ccc2nc(S(=O)Cc3ncc(C)c(OC)c3C)[nH]c2c1 (stereo not given)
not listed: CP247 | CP203
inactive: all other assays above

CC(C)NCC(O)COc1ccc(COCCOC(C)C)cc1 (stereo not given)
not listed: CP260 | CP203
inactive: all other assays above

O=NN(CCCl)C(=O)NCCCl
not listed: CP286 | CP203
inactive: all other assays above

Cc1ccc(N(CC2=NCCN2)c2cccc(O)c2)cc1
not listed: CP203
inactive: all other assays above

Clc1cccc(Cl)c1NC1=NCCN1
not listed: CP203
inactive: all other assays above

CC(=O)Oc1ccccc1C(=O)O
not listed: CP203
inactive: all other assays above

N#Cc1ccc(C(c2ccc(C#N)cc2)n2cncn2)cc1
not listed: CP203
inactive: all other assays above

NS(=O)(=O)c1cc2c(cc1Cl)NC=NS2(=O)=O
not listed: CP203
inactive: all other assays above

NC(=O)c1cnccn1
not listed: CP203
inactive: all other assays above

Cc1[nH]c(=O)c(C#N)cc1-c1ccc2nccn2c1
not listed: CP203
inactive: all other assays above

Nc1nc2ccc(OC(F)(F)F)cc2s1
inactive: all assays above

NNCCc1ccccc1
not listed: CP250 | CP262 | CP266 | CP203
inactive: all other assays above

O=c1[nH]cnc2[nH]ncc12
inactive: all assays above

Oc1ccc(C2CNCCc3c2cc(O)c(O)c3Cl)cc1 (stereo not given)
not listed: CP286 | CP203
inactive: all other assays above

Cc1[nH]c(=O)c(C#N)cc1-c1ccncc1
not listed: CP250
inactive: all other assays above

CCc1ccc(CCOc2ccc(CC3SC(=O)NC3=O)cc2)nc1 (stereo not given)
not listed: CP247 | CP203
inactive: all other assays above

CC(C[N+](C)(C)C)OC(N)=O (stereo not given)
not listed: CP203
inactive: all other assays above

N=c1nc(N2CCCCC2)cc(N)n1O
not listed: CP203
inactive: all other assays above

NC[C@H](O)c1ccc(O)c(O)c1
not listed: CP203
inactive: all other assays above
